From PubChem BioAssay (NCATS) come the findings set out here.

Structures are written as SMILES. Inconclusive results are not listed. Activity calls are given as the source filed them. The call rests on the fitted dose curve; in most records, active means well fitted cell-killing curve with a large enough effect; inconclusive means small, poorly fitted or top-dose-only effect, or effect the other way; inactive means no such curve, though single readings can be large or run the other way.
Potency means the concentration at half of the fitted maximal effect.

The nature of this assay: Quantitative High-Throughput drug screen in 47 multiple myeloma cell lines against the NCATS MIPE library collection: PCM6_Riken cell viability assay (AID 1919870). Further: nearly all actives have a fitted effect of over 30% in size. To be noted: CellTiter-Glo ATP, 48 h; series mostly up to 45.8 µM. The text has this:
PI: Beverly A. Mock Ph.D.
Laboratory of Cancer Biology and Genetics,
Center for Cancer Research, National Cancer Institute,
National Institute of Health, Bethesda, Maryland
Drug resistance and disease progression are common in multiple myeloma (MM) patients, underscoring the need for new therapeutic combinations. […] We hypothesized that effective combinations would reduce MYC expression and enhance p16 activity. […] These preclinical data identify potentially useful drug combinations for evaluation in drug-resistant MM and reveal potential mechanisms of combined drug sensitivity.
Described herein is the primary MIPE qHTS used to cherrypick compounds. Validated compounds were then further tested for potential synergistic activiy.
[1] Peat TJ, Gaikwad SM, Dubois W, Gyabaah-Kessie N, Zhang S, Gorjifard S, Phyo Z, Andres M, Hughitt VK, Simpson RM, Miller MA, Girvin AT, Taylor A, Williams D, D'Antonio N, Zhang Y, Rajagopalan A, Flietner E, Wilson K, Zhang X, Shinn P, Klumpp-Thomas C, McKnight C, Itkin Z, Chen L, Kazandijian D, Zhang J, Michalowski AM, Simmons JK, Keats J, Thomas CJ, Mock BA. Drug combinations identified by high-throughput screening promote cell cycle transition and upregulate Smad pathways in myeloma. Cancer Lett. 2023 Aug 1;568:216284. doi: 10.1016/j.canlet.2023.216284. Epub 2023 Jun 24. PMID: 37356470; PMCID: PMC10408729.
SEQUENCE No. (e.g., 1, 2, 3, etc.); […] (e.g., Cells, Incubation, Reagent, etc.); VALUE and DESCRIPTION.
1; Cells; 5 uL; white, solid bottom 1536-well Greiner assay plate.
2; Compounds; 23 nL; Kalypsis pin tool (Wako USA) equipped with a 1536-well pin head to transfer to the assay plates.
3; Incubation; 48 hours; 37C incubation.
4; Reagent;5uL; CellTiter Glo (Promega).
5; Detector; 425V; Luminescence; Viewlux PerkinElmer.
NOTES (numbers refer to Sequence numbers above)
1. The cell-based screening methods employed in this study were like those previously published. Briefly, the corresponding myeloma cell lines were screened in 1,536-well plates with 500 cells, 5-uL per well for inhibition of cell viability (assessed by measuring ATP levels with CellTiterGlo).
2. NCATS MIPE 4.0 library of approved and investigational drugs were added using the Kalypsis pin tool. Wells treated with DMSO only for 100% viability and media only for 0% viability were used as controls.
3. The assay plates were covered and incubated for 48 hours in a 37C, 5% CO2 incubator with controlled humidity.
4. After 48 hours, CellTilter-GloTM luminescent substrate mix (Promega) reagent was added to the assay plate and plates we incubated for 5 min at room temperature.
5. Signal was measured as median relative luminescence units on a ViewLux (PerkinElmer) multiplate reader.
[1] Heske CM, Davis MI, Baumgart JT, Wilson K, Gormally MV, Chen L, Zhang X, Ceribelli M, Duveau DY, Guha R, Ferrer M, Arnaldez FI, Ji J, Tran HL, Zhang Y, Mendoza A, Helman LJ, Thomas CJ. Matrix Screen Identifies Synergistic Combination of PARP Inhibitors and Nicotinamide Phosphoribosyltransferase (NAMPT) Inhibitors in Ewing Sarcoma. Clin Cancer Res. 2017 Dec 1;23(23):7301-7311. doi: 10.1158/1078-0432.CCR-17-1121. Epub 2017 Sep 12. PMID: 28899971; PMCID: PMC6636827.
In general terms: Cellular ATP, detected with luciferase, serves as a proxy for viable cell number.
Consider `COCC(=O)NCC=Cc1ccc2ncnc(Nc3ccc(Oc4ccc(C)nc4)c(C)c3)c2c1`, for which the Potency is 20.9 µM (active).
In the case of `CC1(C)Cc2c(-c3ccccc3)c(-c3ccc(Cl)cc3)c(CC(=O)O)n2C1` it was 20.9 µM (active); in that of `OCCC#Cc1nc(-c2ccc(F)cc2)c(-c2ccncc2)n1CCCc1ccccc1`, 23.5 µM (active); in that of `COc1cc(F)c(F)c(Nc2ccc(I)cc2F)c1NS(=O)(=O)C1(C[C@H](O)CO)CC1`, 14.8 µM (active).
In the case of `CC(C)(Sc1ccc(CCN(CCCCC2CCCCC2)C(=O)NC2CCCCC2)cc1)C(=O)O`, the Potency result is “inactive”.
In the case of `c1ccc(-c2nn3c(c2-c2ccnc4cc(OCCN5CCOCC5)ccc24)CCC3)nc1` it was 1.48 µM (active); in that of `Oc1cccc(-c2nc(N3CCOCC3)c3oc4ncccc4c3n2)c1`, 0.54 µM (active).
In the case of `Cc1cn[nH]c1` it was 0.0833 µM (active).
In the case of `Cn1cnc2c(F)c(Nc3ccc(Br)cc3Cl)c(C(=O)NOCCO)cc21` it was 0.166 µM (active); in that of `COc1cc2nccc(Oc3ccc(NC(=O)NC4CC4)c(Cl)c3)c2cc1C(N)=O`, 16.6 µM (active).
As for `CCn1c(-c2nonc2N)nc2c(C#CC(C)(C)O)ncc(OC[C@H]3CCCNC3)c21`, the Potency is 14.8 µM (active).
Turning to `CS(=O)(=O)c1cccc(CNc2nc(Nc3ccc4c(c3)CCC(=O)N4)ncc2C(F)(F)F)c1`, the Potency is 7.43 µM (active).
In the case of `Cc1cc(C=c2sc3nc4ccccc4n3c2=O)c(C)n1-c1ccccc1` it was “inactive”; in that of `Cc1ccc(NC(=O)c2cccc(C(C)(C)C#N)c2)cc1Nc1ccc2ncn(C)c(=O)c2c1`, “inactive”; in that of `CCOc1cc(N2CCC(O)CC2)ccc1Nc1ncc2c(n1)N(C)c1ccccc1C(=O)N2C`, 14.8 µM (active).
On to `O=c1[nH]cnc2[nH]ncc12`, for which the Potency entry is “inactive”.
`NC(=O)C1CCCc2c1[nH]c1ccc(Cl)cc21` (stereo not given): the Potency is 16.6 µM (active).
In the case of `COc1nc(-c2ccc3c(c2)OCO3)n(-c2ccc(NC(=O)CSc3ccccc3)cc2)n1`, the Potency result was “inactive”.
Take `OC(CN1CCC(Cc2ccc(F)cc2)CC1)c1ccc(Cl)cc1` (stereo not given): the Potency entry was “inactive”.
In the case of `CCCS(=O)(=O)Nc1ccc(F)c(C(=O)c2c[nH]c3ncc(-c4ccc(Cl)cc4)cc23)c1F` it was 5.26 µM (active); in that of `CC(C)(C)NCC(O)c1ccc(O)c(CO)c1` (stereo not given), “inactive”.
In the case of `CC(C)OC(=O)C1=CN(C(=O)c2ccc(F)c(F)c2)CC(C)(C)c2c1[nH]c1ccccc21` it was “inactive”.
In the case of `Cc1c(CCOc2ccc(C(=O)O)cc2)c2cc(Cl)ccc2n1C(c1ccccc1)c1ccccc1` it was “inactive”; in that of `NNCCc1ccccc1`, “inactive”.
On to `O=C(O)CCc1ccc(NCc2cccc(Oc3ccccc3)c2)cc1`, for which the Potency entry was “inactive”.
In the case of `O=C(Nc1cccnc1)N1CCC(Cc2cccc(Oc3ccc(C(F)(F)F)cn3)c2)CC1` it was 14.8 µM (active); in that of `Nc1nc2[nH]cc(CCc3ccc(C(=O)N[C@@H](CCC(=O)O)C(=O)O)cc3)c2c(=O)[nH]1`, “inactive”.
Turning to `O=c1ncn2nc(Sc3ccc(F)cc3F)ccc2c1-c1c(Cl)cccc1Cl`, the Potency is 13.2 µM (active).
Consider `S=C(NCc1ccc2c(c1)OCO2)N1CCN(c2ncnc3c2oc2ccccc23)CC1`, for which the Potency is 4.81 µM (active).
In the case of `CC1(C)CNc2cc(NC(=O)c3cccnc3NCc3ccncc3)ccc21` it was 1.32 µM (active); in that of `O=C(C=Cc1ccc(/C=C/C(=O)Nc2ccc(C3=NCCN3)cc2)cc1)Nc1ccc(C2=NCCN2)cc1`, “inactive”.
With `CCOC(=O)N1CCC(=C2c3ccc(Cl)cc3CCc3cccnc32)CC1`, the Potency entry was “inactive”.
In the case of `CN(C)c1ccc(Nc2nc(N)n(C(=O)c3c(F)cccc3F)n2)cc1` it was 13.2 µM (active); in that of `COc1ccc(-c2oc3cc(OC)ccc3c2C(=O)c2ccc(C#N)cc2)cc1`, 5.26 µM (active); in that of `CC(C)(C)OC(=O)CN(Cc1ccc(Cl)cc1)Cc1ccc([N+](=O)[O-])s1`, “inactive”.
In the case of `Nc1nc2c(ncn2COCCO)c(=O)[nH]1` it was 23.5 µM (active); in that of `NS(=O)(=O)c1cc2c(cc1Cl)NC=NS2(=O)=O`, “inactive”; in that of `COc1cccc2cc(-c3nc(C4CCC(C(=O)O)CC4)n4ncnc(N)c34)[nH]c12` (stereo not given), 1.87 µM (active).
In the case of `COc1ccc(-c2ccc3c(N4CCOCC4)nc(N4C[C@@H](C)O[C@@H](C)C4)nc3n2)cc1CO` it was 1.48 µM (active).
Take `CCOC(=O)N[C@@H]1CC[C@@H]2[C@@H](C1)C[C@H]1C(=O)O[C@H](C)[C@H]1[C@@H]2C=Cc1ccc(-c2cccc(F)c2)cn1`: the Potency entry was “inactive”.
